Screening data deposited in PubChem by National Center for Advancing Translational Sciences (NCATS).
Rows were chosen to be rich in hits. Some 4.1% of all compounds tested hit in one or more screens of this group.
AMA1-RON2 inh: disrupts binding of P. falciparum AMA1 to RON2 | Potency, µM (highest dose often 58.2 µM), for inactives: at the highest dose activity change, negative = inhibition, usual class: inhibitors | actives 0.2% (n = 360,000) | AlphaScreen AMA1-biotinylated RON2 peptide binding | AID 720542;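 further: 0% = vehicle wells and -100% = peptide control; nearly all actives have a fitted effect of over 45% in size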
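AMA1 (3D7) with his tag at 25 nM final met compounds first, then biotinylated RON2 peptide at 25 nM; detection used donor plus acceptor beads, 10 µg/mL apiece, read by AlphaScreen after 30 min at room temperature.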
FMDV antiviral: blocks foot and mouth disease virus | FMDV antiviral cell-based qHTS | actives 1.2% (n = 410,000) | Potency, µM (highest dose often 57.9 µM), without a hit: at the top dose activity change, negative = inhibition, most hits filed as inhibitors; calls by dose curve; tested in HEK293T cells; further: read-out not given here; nearly all actives have a fitted effect of over 45% in size
Sm TGR inh: blocks Schistosoma mansoni thioredoxin glutathione reductase. Q962Y6. purified TGR, DTNB reduction, TNB absorbance 405 nm. Potency, µM (series often up to 114 µM), without a hit: at the top dose activity change, negative = inhibition, usual class: inhibitors. actives 3% (n = 360,000). AID 485364; further: nearly all actives have a fitted effect of over 60% in size
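TGR 20 nM + NADPH 100 uM (dispensed conc.), cpd preinc 15 min RT; start with NADPH (500 uM addition) then DTNB (15 mM addition). Kinetic TNB absorbance, 405 nm filter. Four-parameter Hill fit across titration.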
AmpC no deterg: inhibitors of E. coli AmpC beta-lactamase without detergent; P00811; AmpC nitrocefin hydrolysis, absorbance 480 nm, 0.0001% Triton; Potency, µM (series often up to 57.1 µM), without a hit: at the highest dose activity change, negative = inhibition, actives largely listed as inhibitors; actives 0.52% (n = 330,000);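 further: plate controls were no compound for no effect and no enzyme for full effect; nearly all actives have a fitted effect of over 20% in size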
Target sequence (P00811 whole entry, looked up): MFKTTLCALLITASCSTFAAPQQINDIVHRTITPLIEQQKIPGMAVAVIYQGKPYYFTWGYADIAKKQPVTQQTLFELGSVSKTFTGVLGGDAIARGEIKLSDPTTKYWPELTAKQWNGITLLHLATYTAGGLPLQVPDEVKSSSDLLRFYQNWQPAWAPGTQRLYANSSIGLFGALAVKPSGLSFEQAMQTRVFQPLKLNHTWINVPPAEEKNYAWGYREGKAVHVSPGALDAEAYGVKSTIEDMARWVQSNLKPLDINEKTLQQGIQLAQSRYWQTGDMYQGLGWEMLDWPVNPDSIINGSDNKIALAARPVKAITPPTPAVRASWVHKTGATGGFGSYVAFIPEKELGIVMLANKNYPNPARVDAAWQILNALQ
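AmpC (5.3 nM in the dispensed reagent) in 20 mM phosphate pH 7.0 with 0.01% (detergent screen) or 0.0001% Triton X-100 was preincubated with compounds for 15 min at room temperature. Nitrocefin was then added from an 800 uM solution, and hydrolysis was followed at 480 nm.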
AmpC inh detg: inhibitors of E. coli AmpC beta-lactamase with detergent; actives 0.041% (n = 370,000); Potency, µM (highest dose often 114 µM), for the others: at the top dose activity change, negative = inhibition, usual class: inhibitors; AmpC hydrolysis of nitrocefin, absorbance 480 nm, 0.01% Triton; P00811; AID 485294;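 further: 0% = no-compound wells and -100% = no-enzyme wells; nearly all actives have a fitted effect of over 25% in size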
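AmpC (5.3 nM in the dispensed reagent) in 20 mM phosphate pH 7.0 with 0.01% (detergent screen) or 0.0001% Triton X-100 was preincubated with compounds for 15 min at room temperature. Nitrocefin was then added from an 800 uM solution, and hydrolysis was followed at 480 nm.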
* hit, by the source's call; ? = inconclusive; · = no result given. Unless noted, the call rests on the fitted dose curve; in most records, active means well fitted curve in the direction sought with a large enough effect; inconclusive means small, poorly fitted or top-dose-only effect, or another doubt; inactive means no such curve, though single readings can be large; an effect the other way counts as inactive or inconclusive. Unless noted, on the % scale 0 is the no-effect control and ±100 the full control effect; potency means the concentration at half of the fitted maximal effect.

SMILES | AMA1-RON2 inh | FMDV antiviral | Sm TGR inh | AmpC no deterg | AmpC inh detg
COC(=O)C1=C(C)N(Cc2ccco2)C(=O)N[C@@H]1c1cccc(C(F)(F)F)c1 | · | · | 28µM* | -10% | ?
C=CCN1CC[C@]23c4c5ccc(O)c4OC2C(=O)CC[C@]3(O)C1C5 (stereo not given in full) | · | -3% | · | · | ·
Cc1ccc(NC2=NC(c3ccccc3)n3c(nc(C)cc3=O)N2)c(C)c1 (stereo not given) | -2% | -2% | 25µM* | -16% | -9%
Cc1ccc(CN(C)C(=O)c2ccccc2Oc2ccccc2)o1 | -14% | -15% | 7.9µM* | 6% | 1%
COP(=S)(OC)Oc1ccc([N+](=O)[O-])cc1 | · | 22µM* | · | · | ·
CC(C)(C)S(=O)N1Cc2ccc(CO)cc2[C@H]1CCO (stereo not given in full) | -7% | -14% | · | · | ·
COc1cccc(OCCCN2CCN(S(=O)(=O)c3ccc(NC(C)=O)cc3)CC2)c1 | -1% | 14µM* | 18% | 124% | 4%
Cc1cccc(CS(=O)(=O)Cc2ccc(C(=O)NC(C)c3ccccc3)o2)c1 (stereo not given) | 13% | 16% | ? | 2% | -4%
COc1ccc(C(=O)/C=C2/C(=O)Nc3ccccc32)c(OC)c1 | -3% | ? | -12% | -20% | -15%
CCOC(=O)c1c(S(=O)(=O)N2CCCC(C(=O)Nc3ccc(OCC)cc3)C2)c(C)n(C)c1C (stereo not given) | · | -7% | -2% | · | -7%
CCOC(=O)C1=NOC2C(=O)N(c3ccc(Cl)cc3Cl)C(=O)C12 (stereo not given) | 2% | 6% | 3.5µM* | -17% | 1%
COc1cc2c(cc1OC)n(Cc1ccc([N+](=O)[O-])cc1)c(=O)n1nc(-c3ccccc3)nc21 | · | -3% | 4% | · | -5%
Cc1c(CNC2CCC(C)CC2)c(C(=O)O)c(C)n1Cc1ccc(Cl)cc1 (stereo not given) | · | -25% | -6% | · | 20%
O=C1CCCC2=C1C(Cc1ccccc1)C1=C(CCCC1=O)O2 | 1% | 9% | 10µM* | 0% | ?
Clc1cccc(Cl)c1CSc1cc2c(nn1)-c1ccccc1CC2 | -2% | 25% | 0% | -15% | -7%
O=C(CN1C(=O)CSc2ccc(S(=O)(=O)N3CCCCC3)cc21)NCc1ccc(F)cc1Cl | · | -10% | -4% | · | 20%
CCOc1ccc(CNC(=O)CN2C(=O)CSc3c2c(C)nn3-c2ccccc2)cc1 | · | -19% | 0% | · | 23%
COc1ccc(C)cc1NC(=O)Cc1csc(NC(=O)Nc2ccccc2OC)n1 | -9% | ? | · | · | ·
c1ccc(-c2csc(N3CCCCCC3)n2)cc1 | 24% | 41% | -2% | -23% | 1%
CCCCCCNC(=O)N[C@H](Cc1ccc(O)cc1)C(=O)NCCC[C@H]1CN2C(=NC[C@H]2CCC)N1CC1CCC1 | · | · | 5µM* | 66% | 8%
CCOc1ccc(Cl)cc1/C=C1/C(=O)ON=C1C | -8% | 40µM* | ? | -11% | -9%
COc1ccccc1C1CC(c2cccs2)=Nc2ccccc2S1 (stereo not given) | ? | 14% | 0% | -22% | ?
O=C(C1=NN(c2ccccc2)C2C(=O)N(c3ccc(Cl)cc3)C(=O)C12)c1ccccc1 (stereo not given) | 14% | -25% | -7% | -34% | -10%
CC(C)c1nc(N2CCN(C(=O)c3ccco3)CC2)c2c3c(sc2n1)CCCC3 | -16% | · | 28µM* | 70% | -11%
COc1ccc(CN2C(=O)N(c3ccc(C)cc3)C(=O)C2CC(=O)Nc2ccccc2)cc1OC (stereo not given) | · | -15% | 1% | · | 12%
O=C1c2ccccc2C(=O)c2cc(N3CCCCC3)ccc21 | -11% | 10µM* | · | · | ·
Cc1ccc(-c2cc(C(=O)NCCN3CCOCC3)c3ccccc3n2)o1 | 0% | -1% | 45µM* | 1% | 1%
Cc1cc(C(=O)CS(=O)(=O)c2ccc(F)cc2)cc(C)c1O | 2% | 40% | 14µM* | -58% | 0%
COc1ccc(NC(=O)/C(Cl)=C(/Cl)S(=O)(=O)Cc2ccccc2)cn1 | 4% | 20µM* | 10µM* | -25% | -3%
Cc1ccc(S(=O)(=O)Nc2cc(Cl)c(O)cc2C)cc1 | 3% | -28% | 50µM* | -33% | -12%
